The structures appear in SMILES notation. Where a name gives a salt, the structure may show the parent alone.

The first experiment deals with thyroid hormone receptor (endogenous TRα and TRβ). Further details: species or system GH3-TRE-Luc (rat pituitary); GH3-TRE-Luc luciferase reporter, antagonist mode against 1 nM T3, loss of signal, qHTS. To be noted: antagonist mode, 1 nM T3, no GH3 cytotoxicity hit, read-out: Average AC50 (uM) GH3-TRE-Antag.
A word on the AC50: it is the concentration at which the activity in the assay is half-maximal. Turning to `NC(=S)Nc1ccccc1` [1-Phenyl-2-thiourea], the AC50 amounted to 43.9 µM. Same read-out and setting: as for `C[C@]12CC[C@H](O)C[C@H]1CC[C@@H]1[C@@H]2CC[C@]2(C)[C@@H](c3ccc(=O)oc3)C[C@H]3O[C@]132` [Bufogenin], the figure is 39.2 µM.

Turning to `Cc1ccc2c(c1)[C@]13CCCC[C@@H]1[C@H](C2)N(C)CC3` [Dimemorfan phosphate], the AC50 came to 42.3 µM. Same read-out and setting: the result for `CNC(=O)Oc1ccccc1C(=O)Nc1ccccc1` [Anilamate] reads over 50 µM; that for `ClC1(Cl)C2(Cl)C3(Cl)C4(Cl)C(Cl)(Cl)C5(Cl)C3(Cl)C1(Cl)C5(Cl)C24Cl` (stereo not shown) [Mirex], over 90 µM; that for `COP(=S)(OC)Oc1nc(Cl)c(Cl)cc1Cl` [Chlorpyrifos-methyl], 78.8 µM. For the molecule `Clc1cc(Cl)c(-c2cc(Cl)c(Cl)cc2Cl)cc1Cl` [2,2',4,4',5,5'-Hexachlorobiphenyl], the AC50 stood at 35.4 µM. On the same count and under the same terms, the result for `CCOP(=S)(OCC)Oc1cc(C)nc(C(C)C)n1` [Diazinon] reads 46.4 µM; that for `CN(C)c1ccc(C(c2ccccc2)c2ccc(N(C)C)cc2)cc1` [Leucomalachite green], 20.8 µM. Same read-out and setting: as for `CCN(CC)c1nc(C)cc(OP(=S)(OC)OC)n1` [Pirimiphos-methyl], the figure is 57.1 µM; as for `COP(=O)(OC)OC(=CCl)c1cc(Cl)c(Cl)cc1Cl` [Tetrachlorovinphos], 27.1 µM; as for `C[C@]12CC[C@H]3[C@@H](CCC4=C(Cl)C(=O)CC[C@@]43C)[C@@H]1CC[C@@H]2O` [Clostebol], 29.2 µM. The same measure, in the same setting: as for `C[C@]12CCC(=O)C=C1CC[C@@H]1[C@@H]2CC[C@]2(C)C(=O)CC[C@@H]12` [4-Androstene-3,17-dione], the figure is over 50 µM; as for `CCN(CC)C(=O)[C@@H]1C=C2c3cccc4[nH]cc(c34)C[C@H]2N(C)C1` [Lysergide], over 50 µM.

In the case of `CCCCSP(=O)(SCCCC)SCCCC` [Tribufos], the AC50 stood at 50.4 µM. Still for that read-out and setting: as for `C[C@]12C=CC(=O)C=C1CC[C@@H]1[C@@H]2CC[C@@]2(C)[C@H]1CC[C@]2(C)O` [Methandrostenolone], the figure is 34.4 µM.

The experiment is the same for the next values; noted with them: read-out: Average AC50 (uM) GH3-TRE-Antag; 24 h; antagonist.
`Cc1ccc(OP(=O)(Oc2ccc(C)cc2C)Oc2ccc(C)cc2C)c(C)c1` [TXP]: the AC50 was found to be 70.6 µM.

Consider `CN(C)CCc1c[nH]c2cccc(O)c12` [Psilocin], for which the concentration at half-maximal activity (AC50) amounted to 91 µM. On the same count and under the same terms, as for `CN1C(=S)CN=C(c2ccccc2)c2cc(Cl)ccc21` [Sulazepam], the figure is 43.6 µM; as for `Cc1cc2c3c(c1)C(c1ccccc1)=N[C@@H](NC(=O)c1ccncc1)C(=O)N3CC2` [CI-1018], 27.4 µM; as for `CC[C@H]1C[C@H]2[C@@H]3CCC4=CC(=O)CC[C@@H]4[C@H]3CC[C@]2(C)[C@H]1O` [Oxendolone], 21.2 µM. Take `C[C@]12CC[C@H]3[C@@H](CCC4=CC(=O)CC[C@@H]43)[C@@H]1CC[C@@H]2O` [Nandrolone]: the AC50 is 32.5 µM. Still for that read-out and setting: as for `O=C1CN=C(c2ccccc2)c2cc(Cl)ccc2N1` [Desmethyldiazepam], the figure is 22.9 µM.

`O=C1Nc2ccc(Cl)cc2C(c2ccccc2Cl)=NC1O` (stereo not shown) [Lorazepam]: the half-maximal activity concentration (AC50) is over 50 µM. For the molecule `COc1cc(C[C@H](C)N)c(OC)cc1C` [(S)-(+)-2,5-Dimethoxy-4-methylamphetamine hydrochloride], the AC50 amounted to 49.7 µM.

Values taken from article PMC6792352, “Limited Chemical Structural Diversity Found to Modulate Thyroid Hormone Receptor in the Tox21 Chemical Library” (Environmental Health Perspectives, 2019).
